# Screening data from PubChem.
# DAX1 inh-1: DAX1 (NR0B1) inhibition, primary screen | inhibition, % at 6.8 µM | 370,000 compounds, 1.1% hits | HEK293T StAR-luciferase reporter, SF-1/DAX-1 repression relief | AID 652010;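 active = inhibition above the mean over all tested compounds plus 3 SD, cut at about 3.6% in these data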;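 note: 0% = DAX-1 cells with DMSO and 100% = cells lacking DAX-1 with DMSO; higher inhibition means more luminescence from relief of DAX-1 repression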
# hcDAF-12 act: H. contortus DAF-12 activation, primary screen; activation, % at 6.8 µM; 370,000 compounds, 1.4% hits; HEK293 hcDAF-12 lit1-tk-luc reporter, luminescence; 0% DMSO, 100% Δ7-dafachronic acid;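 active = activation above the mean of all tested compounds plus 3 SD, cut at about 5.5% in these data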;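 note: 100% = response to 3 µM Δ7-dafachronic acid high control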
# ssDAF12 agonist: activators of S. stercoralis DAF-12 nuclear receptor; HEK293 ssDAF-12/GRIP1 lit1-tk-luc reporter, luminescence; % of 3 µM dafachronic acid response; activation, % at 6.8 µM; 370,000 compounds, 1% hits; AID 652126;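 active = activation above the mean over all tested compounds plus 3 SD, cut at about 0.9% in these data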;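 note: 0% = DMSO-only wells and 100% = 3 µM delta7-dafachronic acid wells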
# DAX1 inh-2: inhibits human nuclear receptor DAX1. P51843. HEK293 Gal4-DAX1 luciferase reporter, luminescence. inhibition, % at 6.75 µM. 340,000 compounds, 0.99% hits;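 active = inhibition above the mean over all tested compounds plus 3 SD, cut at about 4.2% in these data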;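 note: 0% = DAX1-transfected cells with DMSO and 100% = empty-vector control cells with DMSO; inhibition shows as a rise in luminescence from relieved DAX1 repression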
# Target sequence (P51843 207-470 limits assumed): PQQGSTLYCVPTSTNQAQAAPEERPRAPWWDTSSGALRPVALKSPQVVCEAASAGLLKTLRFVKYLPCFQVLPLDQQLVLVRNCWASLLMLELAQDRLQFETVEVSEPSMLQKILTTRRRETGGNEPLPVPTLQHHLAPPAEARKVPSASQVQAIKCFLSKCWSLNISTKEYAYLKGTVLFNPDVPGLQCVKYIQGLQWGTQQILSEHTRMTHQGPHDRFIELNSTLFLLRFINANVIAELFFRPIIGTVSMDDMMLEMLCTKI
# hgDAF12 agonist: agonists of H. glycines DAF-12 nuclear receptor; HEK293 GAL4-hgDAF12 UAS-luciferase reporter, agonist luminescence; normalized to butyrate control; activation, % at 6.8 µM; 370,000 compounds, 1.8% hits;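 active = activation above a cutoff set at the mean of all screened compounds plus 3 SD, cut at about 10% in these data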;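 note: 0% = DMSO wells and 100% = sodium butyrate wells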
# An asterisk follows results filed as active; nt = no result shown. Rows were chosen to be rich in hits. Some 4.1% of all compounds tested hit in one or more screens of this group.
SMILES,DAX1 inh-1,hcDAF-12 act,ssDAF12 agonist,DAX1 inh-2,hgDAF12 agonist
Cc1ccccc1NC(=O)C(=O)NCCCN1CCCC1=O,3.7*,3,0,1,0
O=C(COC(=O)c1cccnc1)Nc1cccc2ccccc12,0,0,0,4.5*,0
O=C(COc1ccc(Cl)cc1Cl)c1ccc[nH]1,0,0,-1,8.0*,7
CCOc1ccc(CCNC(=O)CN2C(=O)NC3(CCCC3)C2=O)cc1OCC,0,0,-1,-1,0
CC/C(C)=N/N1C(=O)c2ccccc2NC1(C)CC (stereo not drawn),0,1,-1,6.2*,7
CCCCCC1=CCC/C1=N\NC(=O)c1ccc2c(c1)OCO2,1,0,-2,0,12*
COc1ccc(C2c3[nH]c4ccccc4c3CCN2C(=O)c2cn3ccccc3n2)c(F)c1 (stereo not drawn),0,4,1.5*,0,1
Cn1ccc(NC(=O)c2ccc(Cl)cc2)n1,3,0,-1,0,7
Cc1ccc(S(=O)(=O)CC(=O)Nc2nc(C(C)(C)C)cs2)cc1,0,-4,-2,-1,-3
COc1cc(OC)c(C(=O)Nc2ccc3ccccc3c2)cc1OC,nt,nt,nt,5.2*,nt
O=C(Nc1ccc2c(c1)OCCO2)c1cncc(Br)c1,2,3,0,1,11*
Cc1ccc(C)c(OCC(=O)Nc2nonc2NC(=O)COc2cc(C)ccc2C)c1,0,1,0,5.3*,-3
CCn1cc([N+](=O)[O-])c(C(=O)NCc2ccc3c(c2)OCO3)n1,0,1,-1,4.9*,0
CC(=O)N1c2cc(S(=O)(=O)N3CCN(c4ccccc4F)CC3)c(Br)cc2CC1C (stereo not drawn),-2,-2,-1,nt,-3
COc1ccc(Cn2c(C3CC3)nc3ccc(NC(=O)C4CC4)cc3c2=O)cc1,2,3,1,3,11*
O=C1CCC2(CCC(c3ccccc3)CC2)N1CCCO (stereo not drawn),-1,-2,-1,nt,2
Cc1ccc(Cl)cc1NC(=O)COC(=O)Cn1cnc2c1c(=O)n(C)c(=O)n2C,0,5,-2,-1,-1
COc1ccc(-c2cc(C(=O)N(C3CCCCC3)C3CCCCC3)no2)cc1,-1,0,-1,nt,-2
O=C(NC(=O)c1ccccc1)Nc1ccccc1,3,6.2*,1.3*,0,12*
COc1ccc(NC(=O)/C(C#N)=C/c2ccc[nH]2)c(OC)c1,1,6.5*,0,0,4
c1cc(-c2cc3cc4c(cc3cn2)OCO4)cs1,2,5.8*,1.2*,1,7
C[C@@H](CO)N(Cc1cn(Cc2ccccc2)nn1)S(=O)(=O)c1ccccc1Br,0,-2,-1,nt,0
Fc1ccc(NC(=S)N2CCOCC2)c(F)c1,-1,-1,-1,-1,-2
COc1ccc(C(=O)Nc2nc3ccccc3[nH]2)cc1,0,0,-1,-4,-6
O=C1N/C(=N/N=C/c2ccco2)SC1Cc1ccccc1 (stereo not drawn),0,-1,-1,5.9*,-3
SMILES,DAX1 inh-1,hcDAF-12 act,ssDAF12 agonist,DAX1 inh-2,hgDAF12 agonist
O=C(Nc1cccc(Cl)c1)N1CCc2ccccc2C1,1,1,0,2,10
COc1cccc(/C=C2/SC(=S)N(CC(=O)Nc3nnc(C)s3)C2=O)c1,0,1,-1,1,0
Cc1nn(-c2ccccc2)c2sc(C(=O)N3CCN(Cc4ccc(F)cc4)CC3)cc12,-1,1,-1,nt,1
Cc1ccc2nc(-c3ccncc3)[nH]c2c1,3,4,0,4,11*
COc1cccc(N=Nc2ccc3ccccc3c2O)c1,2,4,1.6*,4,10
CC(=O)NCCC(=O)N1CCc2c([nH]c3ccccc23)C1c1cccc(Cl)c1 (stereo not drawn),0,4,-1,-1,-1
Cc1cc2cc(CN3C(=O)c4ccccc4C3=O)ccc2n1C,-1,6.1*,0,1,5
Nc1[nH]n(-c2ccccc2)c(=O)c1N=Nc1ccc2c(c1)OCO2,1,-1,-2,0,3
C=CCNC(=O)C1(S(=O)(=O)c2ccccc2)CC=CC1,1,0,-1,5.2*,1
O=c1[nH]nc(Cc2ccc3ccccc3n2)c2ccccc12,1,6.5*,1.0*,1,4
